Experimental data from PubChem BioAssay AID1159580 (chemical genetic matrix, 2015).
“And” between values parts separate entries of the source, which are not always exact repeats. Identical values can stand only once. The whole screen tested about 5,500 compounds, of which about 2,000 (36%) were called active. Not shown: some 18% with an inconclusive outcome. No stated cut-off is given here; in the data, active means normalized growth mostly below about 0.91 (no sharp cut-off); inconclusive means no clear call, values can overlap the other calls; inactive means mostly above about 0.92. Some of the results follow.

Experiment: chemical genetic growth profiling, strain panel (AID 1159580);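 further: tested at 20 µM; growth read once vehicle control cultures reached saturation at 30 °C; 1 = growth at the plate median or of vehicle wells; lower values mean less growth of the strain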
Settings: S. cerevisiae deletion strains, growth OD

Measured: normalized growth

NCC(O)CC(=O)O (centres undefined)
inactive: locus YAL021C, strain ccr4, hits give low values 1.01 | locus YAL026C, strain drs2, hits give low values 0.967 | locus YAL030W, strain snc1, hits give low values 0.98 | locus YBL061C, strain skt5, hits give low values 0.986 | locus YBR009C, strain hhf1, hits give low values 0.962 | locus YBR021W, strain FUR4, hits give low values 0.999 | locus YBR023C, strain chs3, hits give low values 0.994 | locus YBR171W, strain sec66, hits give low values 0.989 | locus YBR229C, strain ROT2, hits give low values 1.01 | locus YBR231C, strain swc5, hits give low values 0.995 | locus YBR279W, strain paf1, hits give low values 0.991 | locus YCL011C, strain gbp2, hits give low values 0.966 | locus YCL016C, strain dcc1, hits give low values 0.994 | locus YCL029C, strain bik1, hits give low values 0.992 | locus YCL061C, strain MRC1, hits give low values 0.995 | locus YCL069W, strain vba3, hits give low values 0.984 | locus YCR088W, strain abp1, hits give low values 0.977 | locus YDL005C, strain med2, hits give low values 0.969 | locus YDL035C, strain GPR1, hits give low values 1.01 | locus YDL040C, strain nat1, hits give low values 0.991 | locus YDL074C, strain BRE1, hits give low values 1.01 | locus YDL101C, strain DUN1, hits give low values 1.01 | locus YDL134C, strain PPH21, hits give low values 1.01 | locus YDL185W, strain tfp1, hits give low values 0.994 | locus YDL192W, strain arf1, hits give low values 0.997 | locus YDR001C, strain nth1, hits give low values 0.977 | locus YDR069C, strain doa4, hits give low values 1.04 | locus YDR101C, strain arx1, hits give low values 1.02 | locus YDR137W, strain rgp1, hits give low values 0.988 | locus YDR159W, strain sac3, hits give low values 0.968 | locus YDR162C, strain NBP2, hits give low values 1.02 | locus YDR195W, strain ref2 0.951 | locus YDR297W, strain sur2, hits give low values 0.986 | locus YDR318W, strain mcm21, hits give low values 1.01 | locus YDR334W, strain swr1, hits give low values 0.975 | locus YDR335W, strain msn5, hits give low values 0.988 | locus YDR388W, hits give low values 0.999 | locus YDR392W, strain spt3, hits give low values 0.892 | locus YDR502C, strain sam2, hits give low values 0.991 | locus YEL003W, strain gim4, hits give low values 0.964 | locus YEL037C, strain rad23, hits give low values 0.977 | locus YEL061C, strain CIN8 (second series), hits give low values 0.966 | locus YEL061C, strain CIN8, hits give low values 1.01 | locus YER015W, strain faa2, hits give low values 0.986 | locus YER016W, strain bim1, hits give low values 0.983 | locus YER110C, hits give low values 1 | locus YER111C, strain swi4, hits give low values 0.974 | locus YER155C, strain BEM2 (second series), hits give low values 0.997 | locus YER155C, strain BEM2, hits give low values 1.01 | locus YER167W, strain BCK2, hits give low values 1.01 | locus YFR010W, strain ubp6, hits give low values 0.973 | locus YGL078C, strain dbp3, hits give low values 0.994 | locus YGL086W, strain mad1, hits give low values 1 | locus YGL167C, strain pmr1, hits give low values 0.957 | locus YGL173C, strain kem1, hits give low values 0.984 | locus YGL227W, strain vid30, hits give low values 0.955 | locus YGL240W, strain doc1, hits give low values 0.989 | locus YGL248W, strain PDE1, hits give low values 1.01 | locus YGL253W, strain hxk2, hits give low values 0.989 | locus YGR078C, strain PAC10, hits give low values 1.01 | locus YGR135W, strain pre9, hits give low values 1 | locus YGR252W, strain gcn5, hits give low values 0.982 | locus YHR013C, strain ard1, hits give low values 0.964 | locus YHR027C, strain rpn1, hits give low values 0.997 | locus YHR030C, strain SLT2, hits give low values 1.01 | locus YHR079C, strain IRE1 (second series), hits give low values 1 | locus YHR079C, strain IRE1, hits give low values 1.03 | locus YHR094C, strain hxt1, hits give low values 0.988 | locus YHR129C, strain ARP1, hits give low values 1.01 | locus YHR142W, strain chs7, hits give low values 1.02 | locus YHR200W, strain rpn10, hits give low values 0.999 | locus YIL066C, strain RNR3, hits give low values 1.02 | locus YIL073C, strain SPO22, hits give low values 1.03 | locus YIL125W, strain kgd1, hits give low values 1.01 | locus YIR030C, strain dcg1, hits give low values 1 | locus YJL092W, strain hpr5, hits give low values 0.99 | locus YJL095W, strain BCK1 (second series), hits give low values 1.01 | locus YJL095W, strain BCK1, hits give low values 1.01 and 1.02 | locus YJL115W, strain asf1, hits give low values 0.981 | locus YJL129C, strain trk1, hits give low values 0.991 | locus YJL134W, strain LCB3, hits give low values 1.01 | locus YJL154C, strain vps35, hits give low values 0.981 | locus YJL164C, strain tpk1, hits give low values 1.06 | locus YJL166W, strain qcr8, hits give low values 1.02 | locus YJL168C, strain set2, hits give low values 0.997 | locus YJL187C, strain SWE1 (second series), hits give low values 1.02 | locus YJL187C, strain SWE1, hits give low values 0.994 | locus YJR043C, strain POL32, hits give low values 1.02 | locus YJR066W, strain TOR1, hits give low values 0.924
